# PubChem BioAssay AID2783 (National Center for Advancing Translational Sciences (NCATS), 2010)
# Results filed as inconclusive are left out. Active and inactive are the calls of the source. The call rests on the fitted dose curve; in most records, active means well fitted inhibition curve with a large enough effect in the polarisation, with a control signal flat (not every such curve was filed as active); inconclusive means small, poorly fitted or top-dose-only effect, or effect the other way, or a change in a side signal; inactive means no such curve, though single readings can be large or run the other way; the % refers to the polarisation. Where a SMILES comes first, the peptide text is derived from it. Bridges are numbered along the chain shown (N, C = ends). [ ]: non-standard residue; d: D form. The star is where a group is joined. ξ: configuration not given here. ξDab(CH2SO3H) = NC(CCNCS(=O)(=O)O)C(=O)O; Heptanoyl(6-Me) = CC(C)CCCCC(=O)*; Dab = NCC[CH](N)C(=O)O
# Biological target: Menin (Homo sapiens) (UniProt O00255)
# Assay: Confirmation of Inhibitors Targeting the Menin-MLL Interaction in MLL Related Leukemias: Competition With Fluorescein Labeled MLL-derived Peptide
# Conditions: Fluorescence polarization, fluorescein-MLL peptide displacement from menin; series mostly up to 100 µM
# Menin (Homo sapiens), sequence (O00255 whole entry, looked up): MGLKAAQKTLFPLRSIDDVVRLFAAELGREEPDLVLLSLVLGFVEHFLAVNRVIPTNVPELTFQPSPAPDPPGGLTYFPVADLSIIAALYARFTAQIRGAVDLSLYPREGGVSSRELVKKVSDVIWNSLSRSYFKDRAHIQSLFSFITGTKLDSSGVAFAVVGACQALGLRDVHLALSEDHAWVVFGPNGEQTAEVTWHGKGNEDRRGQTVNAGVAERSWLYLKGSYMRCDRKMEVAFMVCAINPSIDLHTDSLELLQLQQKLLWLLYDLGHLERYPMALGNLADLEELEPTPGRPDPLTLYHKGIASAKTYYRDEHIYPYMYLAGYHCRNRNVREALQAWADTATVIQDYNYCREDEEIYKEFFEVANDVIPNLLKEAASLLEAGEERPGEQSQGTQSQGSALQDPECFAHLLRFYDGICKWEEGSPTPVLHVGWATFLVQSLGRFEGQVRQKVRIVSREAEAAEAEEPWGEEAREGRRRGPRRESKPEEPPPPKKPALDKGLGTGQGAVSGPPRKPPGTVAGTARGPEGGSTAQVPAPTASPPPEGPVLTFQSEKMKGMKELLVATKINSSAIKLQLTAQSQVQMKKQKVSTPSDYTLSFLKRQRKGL
row,SMILES,outcome
1,Cc1nn(-c2ccccc2)c2nc(N)c(C(N)=O)cc12,inactive
2,CCc1ccc2c(c1)C(NC(C)=O)C(=O)N2CCN1CCOCC1 (centres undefined),inactive
3,c1ccc2c(c1)nc(N1CCOCC1)c1c3ccccc3[nH]c21,inactive
4,Cc1ccc(C)n1-c1ccc(N(C)C)cc1,inactive
5,CC(=O)c1cccc(OCC(O)CNCC2COc3ccccc3O2)c1 (centres undefined),inactive
6,Cc1cccc(Nc2nnc(SCC(=O)NC(=O)Nc3ccc4c(c3)OCCO4)s2)c1,inactive
7,O=C(/C=C/c1ccccc1)NC(NC(=S)Nc1cc(Cl)ccc1Cl)C(Cl)(Cl)Cl (centres undefined),inactive
8,COc1cccc(NC(=O)N2CCCc3ccccc32)c1,inactive
9,CCN1C(=O)c2ccccc2S(=O)(=O)c2ccc(C(=O)NCCCN(CC(C)C)CC(C)C)cc21,inactive
10,COC(=O)c1ccccc1NC1=C/C(=N\S(=O)(=O)c2ccc(C(=O)O)cc2)c2ccccc2C1=O,inactive
11,COc1cnc(-c2ccccn2)nc1N(C)c1ccccc1,inactive
12,CC(=O)c1cccc(NS(=O)(=O)c2ccc(N/C=C\C(=O)c3ccc(F)cc3)cc2)c1,inactive
13,COc1ccc(CNC(=O)C(c2ccc(O)cc2)N(Cc2ccco2)C(=O)c2snc(C(N)=O)c2N)cc1 (centres undefined),inactive
14,O=C(O)/C(=C\c1ccc(F)cc1)c1ccc(-c2ccccc2)cc1,inactive
15,O=c1cc(O)c2ccccc2n1Cc1ccccc1F,inactive
16,COc1ccc(-c2csc(NC(=O)c3cc(-c4cccs4)nc4ccccc34)n2)c(OC)c1,inactive
17,COc1ccc(CC(=O)Nc2ccc(-c3nnc(-c4ccccc4)o3)cc2)cc1,inactive

row,SMILES,outcome
1,COc1ccc(Cn2nnnc2C(c2ccccc2)N2CCN(C3CCCC3)CC2)cc1 (centres undefined),inactive
2,COC(=O)C1[C@H]2SC(C)(C)C(C(=O)OC)N2C(=O)N1Cc1nc2ccccc2s1 (some centres undefined),inactive
3,C/C(=N\NC(=O)c1nnn(-c2nonc2N)c1C)c1ccc(-c2ccccc2)cc1,inactive
4,COc1ccccc1CC(=O)Nc1ccc(-c2noc(COc3ccc(Br)cc3)n2)cc1,inactive
5,NC(=O)c1ccc(NC(=O)c2cncn2-c2ccccc2)cc1,inactive
6,CCN1CCN(CC(=O)Nc2ccc(C(C)=O)cc2)CC1,inactive
7,CCCCC(=O)NC(=S)Nc1nnn(CCC)n1,inactive
8,O=C(CSc1ccc(Cl)cc1)Nc1ccc(NC(=O)c2ccco2)cc1,inactive
9,Cc1cnc(NC(=O)C2C(=O)c3ccccc3S(=O)(=O)N2C)s1 (centres undefined),inactive
10,Cc1ccc(NC(=O)CN2C(=O)S/C(=C\c3ccc(C(=O)O)cc3)C2=O)cc1,inactive
11,COc1ccccc1NS(=O)(=O)c1cc(NC(=O)Nc2ccccc2)ccc1N1CCCCC1,inactive
12,COc1ccccc1/C=C/C(=O)NC(=S)Nc1ccc(S(=O)(=O)N(C)c2ccccc2)cc1,inactive
13,CCCN(CCC)CCCNC(=S)Nc1ccc2nc(N3CCCC3)cc(C)c2c1,inactive
14,NS(=O)(=O)c1ccc(NC(=O)c2ccc(S(=O)(=O)N3CCc4ccccc43)cc2)cc1,inactive
15,CCC(=O)NC(=S)Nc1ccc(-c2nc3ccc(C)cc3s2)cc1,inactive
16,CCC(C)C1NC(=O)C(CCNCS(=O)(=O)O)NC(=O)C(NC(=O)C(CCNCS(=O)(=O)O)NC(=O)C(NC(=O)C(CCNCS(=O)(=O)O)NC(=O)CCCCC(C)C)C(C)O)CCNC(=O)C(C(C)O)NC(=O)C(CCNCS(=O)(=O)O)NC(=O)C(CCNCS(=O)(=O)O)NC(=O)C(C(C)CC)NC1=O (centres undefined) ({Heptanoyl(6-Me)}-[ξDab(CH2SO3H)]T[ξDab(CH2SO3H)][Dab][ξDab(CH2SO3H)]II[ξDab(CH2SO3H)][ξDab(CH2SO3H)]T; lactam 4-C; configuration not given here),inactive
17,O=C(O)c1ccccc1NS(=O)(=O)c1cccc(-n2sc3ccccc3c2=O)c1,inactive
